Each molecule was assayed against T1, Arginase-2, mitochondrial (Homo sapiens) (UniProt P78540) (assay: in vitro enzyme assay to detect the production of urea directly proportional to the activity of Arginase II). Conditions: 33.3 µM.
T1 sequence (whole entry): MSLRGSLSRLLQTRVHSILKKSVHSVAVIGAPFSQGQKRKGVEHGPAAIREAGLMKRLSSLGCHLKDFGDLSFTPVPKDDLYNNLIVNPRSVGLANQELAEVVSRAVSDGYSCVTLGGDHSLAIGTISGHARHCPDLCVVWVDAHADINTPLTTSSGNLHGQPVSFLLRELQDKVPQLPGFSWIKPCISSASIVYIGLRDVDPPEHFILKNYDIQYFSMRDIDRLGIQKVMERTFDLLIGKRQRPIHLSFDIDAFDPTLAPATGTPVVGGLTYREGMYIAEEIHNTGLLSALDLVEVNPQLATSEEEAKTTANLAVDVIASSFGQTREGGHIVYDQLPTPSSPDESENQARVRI
Format: functional
Set-up: scale not given: in the data most compounds retested in dose-response had high values

Row | Compound | Percent Effect
1 | CCS(=O)(=O)N1C[C@H]2CCC[C@@]2(COc2ccccn2)C1 | -6.16%
2 | Cc1ccc(CNCCOc2ccc(S(C)(=O)=O)cc2)cc1 | -0.798%
3 | Cn1nnc2cc(C(=O)N3CCCC3Cc3ccccc3)ccc21 (centres undefined) | -3.18%
4 | Cn1cnnc1C1CCCN(C(=O)NCCOc2ccccc2)C1 (centres undefined) | -1.47%
5 | Cc1ccc(-c2cccc(-c3ccn(CCN4CCCC4)n3)c2)nn1 | 0.952%
6 | c1coc(-c2nnc(CN3CCCC(CN4CCCCCC4)C3)o2)c1 (centres undefined) | -7.1%
7 | OC(CN1CCN(Cc2ccc(F)cc2)CC1)C1CC1 (centres undefined) | 1.82%
8 | CCCNC(=O)c1ccc(NC(=O)c2cccc(OCC)c2)cc1 | 0.952%
9 | Cc1cc(CN2CCOC(CN(C)c3cccnn3)C2)no1 (centres undefined) | -0.21%
10 | Cc1noc(C)c1CN1CCN(C(=O)Cn2cncn2)CC1 | 3.72%
11 | CC(C)(C)C(=O)N1CCC(c2nc(O)cc(-c3ccccn3)n2)CC1 | -5.34%
12 | COc1cc(CNCc2ccc(C(C)O)cc2)cc2c1OCO2 (centres undefined) | 0.185%
13 | c1cnc(-c2nc(CNCCn3cccn3)cs2)nc1 | -2.68%
14 | O=C(NCCNc1ccccn1)N1CCSCC1 | 0.802%
15 | O=C(CS(=O)(=O)c1ccccc1Cl)NC1CCCCNC1=O (centres undefined) | -1.78%
16 | N#CC1(C(=O)NCCCNc2ccc(C(F)(F)F)cn2)CCCC1 | 1.53%
17 | O=C1CCc2cc(-c3csc(CCN4CCCC4=O)n3)ccc2N1 | -4.98%
18 | CCn1c(C(=O)N2CCN(C(=O)COC)CC2)cc2ccccc21 | 2.49%
19 | CC(O)CC(C)(C)CNC(=O)NCc1cccc(-n2ccnc2)c1 (centres undefined) | -2.23%
20 | CCS(=O)(=O)NCCNC(=O)c1cc(Cl)c2c(c1)OCCCO2 | 5.21%

Row | Compound | Percent Effect
21 | COc1c(CNCc2ccnc(N3CCCC3)c2)c(C)nn1C | -0.215%
22 | C[C@H]1C[C@@H]2CCN(C(=O)c3ccncn3)C[C@H]2O1 | 2.08%
23 | CCNC(=O)NC(=O)CSC(C)c1ccccc1F (centres undefined) | 16.7%
24 | CN(Cc1ccsc1)C(=O)Nc1ccc(S(C)(=O)=O)nc1 | -3.04%
25 | Cc1cc(F)ccc1OC1(C(=O)O)CCN(Cc2ccncc2)CC1 | 13.5%
26 | COc1cc(NC(=O)Cn2ccc3sc(C)cc3c2=O)cc(OC)c1 | 17.4%
27 | O=C(CCCc1nnc(-c2ccccc2)o1)N1CCN(CCO)CC1 | 5.7%
28 | CNc1cc2c(nn1)CCN(C(=O)c1ccoc1)C2 | 4%
29 | O=C1NC2(CCN(C(=O)c3ccccc3)CC2)CC1c1cccnc1 (centres undefined) | -6.39%
30 | CNC(=O)[C@H]1C[C@@H]2CN(S(=O)(=O)c3ccccc3)C[C@@H]2N1C(C)=O | 1.38%
31 | CC(=O)NCC(=O)N1Cc2nccn2CC(Cn2cccn2)C1 (centres undefined) | 1.59%
32 | CCc1cnc2c(c1NCc1ccncc1)c(=O)n(C)c(=O)n2C | 5%
33 | CCn1cnnc1C1CCN(C(=O)COCCc2ccccc2)CC1 | -5.26%
34 | Cc1nc(C2CCCN(C(=O)CCCn3ccnc3C)C2)no1 (centres undefined) | 3.56%
35 | O=C(c1cscn1)N1C[C@H]2CCCC(OCc3cccnc3)[C@H]2C1 (some centres undefined) | -37.5%
36 | CSc1cccc(CNC(=O)C2CC(=O)N(CCN(C)C)C2)c1 (centres undefined) | 1.56%
37 | COc1ccc(-c2noc(CN3CCOCC3C)n2)cc1OC (centres undefined) | -6.81%
38 | OCC1CCCN1c1cc(NCCNc2ccccn2)ncn1 (centres undefined) | 3.64%
39 | O=C(Nc1cc(F)ccc1OCC1CCCO1)c1ccccn1 (centres undefined) | 3.16%

Source: ChEMBL document CHEMBL3988442, “University of Dundee, Small-Polar-MMV Screening Library” (2021)
